Bioassay records deposited in PubChem BioAssay by The Scripps Research Institute Molecular Screening Center.
FBW7 activator = human FBW7 E3 ligase activation, primary screen; Q969H0; AlphaScreen FBW7–phospho-cyclin E peptide binding, activator screen; normalized activity (activation), % at 26.1 µM; 650,000 tested, 0.13% active; AID 1259310; in the data active = normalized activity above about 1.9%;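 also: purified mutant Fbw7 with reduced substrate affinity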
TEAD-YAP inh = TEAD-YAP interaction inhibition; 640,000 tested, 1.4% active; inhibition, % at 9.12 µM; AID 1259422; HEK-TIYL cells, TEAD-Gal4/YAP UAS-luciferase luminescence; in the data active = inhibition above about 32%;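 also: 0% = median of test compound wells and 100% = reference inhibitor wells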
GPR151 activ = activators of human GPR151; activation, % at 11.2 µM; PathHunter beta-arrestin GPR151 cells, luminescence; 650,000 tested, 1% active; Q8TDV0; in the data active = activation above about 4.9%;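 also: 0% = median of compound wells and 100% = cells with positive control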
Target sequence (Q8TDV0 whole entry, looked up): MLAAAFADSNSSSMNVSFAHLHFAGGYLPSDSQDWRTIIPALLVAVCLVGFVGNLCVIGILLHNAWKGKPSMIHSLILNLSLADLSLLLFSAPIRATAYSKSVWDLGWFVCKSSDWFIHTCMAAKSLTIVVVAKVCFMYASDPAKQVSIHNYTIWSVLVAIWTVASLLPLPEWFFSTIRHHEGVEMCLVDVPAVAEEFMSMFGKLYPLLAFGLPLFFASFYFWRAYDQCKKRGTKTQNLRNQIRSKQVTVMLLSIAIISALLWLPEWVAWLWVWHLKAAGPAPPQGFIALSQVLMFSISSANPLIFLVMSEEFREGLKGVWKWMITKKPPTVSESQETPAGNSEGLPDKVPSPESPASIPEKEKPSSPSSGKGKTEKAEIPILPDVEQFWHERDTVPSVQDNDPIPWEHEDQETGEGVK
MITF primary = inhibitors of human MITF; 650,000 tested, 0.91% active; O75030; AlphaScreen MITF homodimerization, bead proximity signal; inhibition, % at 2.6 µM; in the data active = inhibition above about 50%;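 also: 0% = vehicle wells with protein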
* hit, by the source's call; . = no result shown. The list is not random: actives were taken first. Their share in the collection is about 3.4%.

SMILES	FBW7 activator	TEAD-YAP inh	GPR151 activ	MITF primary
COc1ccc(O)c(/C=N/NC(=O)c2ccccc2O)c1	0.6	65.4*	1.3	43.2
Cc1c(C(=O)OC(C)C)sc(NC(=O)c2cc(Cl)ccc2Cl)c1C#N	-0.1	3.8	0.7	-1.3
COc1cccc2c1OC(c1ccc(F)c(F)c1)N1N=C(c3ccc(C)o3)CC21 (stereo not given)	0.0	32.6*	-0.1	11.4
O=C(Nc1ccc(Oc2ccccc2)cc1)c1ccc(F)c(S(=O)(=O)NC2CCCC2)c1	-0.1	64.8*	0.3	0.4
COCc1cc(CN2CCOCC2)c(O)c2ncccc12	-2.0	1.7	0.7	89.8*
COc1cc(-c2ccc(N=Nc3ccc4c(S(=O)(=O)O)cc(S(=O)(=O)O)c(N)c4c3O)c(OC)c2)ccc1N=Nc1ccc2c(S(=O)(=O)O)cc(S(=O)(=O)O)c(N)c2c1O	-0.2	.	-1.6	77.4*
O=C(c1ccc(S(=O)(=O)c2ccc(Br)cc2)c([N+](=O)[O-])c1)N1CCCC1	0.7	32.1*	0.1	15.2
Cc1cnc(Nc2cccc(N(C)C)c2)nc1Nc1ccc2c(c1)OCO2	-0.3	39.8*	0.5	23.3
O=C(Nc1ccc([N+](=O)[O-])cc1Br)c1ccccc1O	-0.1	78.1*	-2.3	9.7
COc1cc(Cl)cc(/C=N/NC(=O)c2ccccc2O)c1O	-2.7	74.5*	-0.1	44.7
COc1ccc(CNc2nc(C)c(-c3ccn(CCO)n3)s2)c(OC)c1OC	-0.1	-12.5	0.9	-1.5
COc1cc(-c2cnc3c(NCc4cccs4)nccn23)cc(OC)c1OC	1.9*	38.3*	0.2	-1.5
O=C1OC(c2cccc(Cl)c2)=N/C1=C\c1ccccc1	-0.1	73.2*	-8.0	-8.8
O=C(Nc1cc(C(F)(F)F)ccc1N1CCOCC1)C(Cl)(Cl)Cl	-0.4	-7.0	-0.2	-6.2
COc1ccccc1-c1nnc(SCC(=O)Nc2ccc(Br)cn2)o1	0.1	34.1*	0.6	4.3
CN(C)c1cccc(Nc2nccc(Nc3ccc(N4CCOCC4)cc3)n2)c1	-0.2	39.1*	2.3	4.1
Cc1ccc(C)c(NS(=O)(=O)c2ccc3c(c2)C(=O)c2ccccc2C3=O)c1	0.0	0.4	0.1	22.6
CC(C)(C)c1ccc(C(=O)Nc2nnc(COc3ccccc3)s2)cc1	0.3	1.5	0.0	2.0
Oc1ccc(CN2CCN(c3ccc(F)cc3)CC2)c2cccnc12	-0.6	-8.6	4.6	37.7
O=C(NCc1ccccn1)c1ccc2c(=O)n(Cc3ccc4c(c3)OCO4)c(=S)[nH]c2c1	-0.1	0.7	0.8	4.2
CC(=O)c1cccc(-c2cnc3ccc(NCc4cccs4)nn23)c1	-0.1	7.3	-0.5	-0.5
CCOC(=O)CNC(=O)CSc1nnc2c3c4c(sc3nc(C3CC3)n12)CCCC4	-0.1	-11.2	-0.5	-7.0
CC(=O)Oc1cc(C(=O)Nc2ccc(F)cc2)cc(C(=O)Nc2ccc(F)cc2)c1	0.0	18.2	0.5	15.2
O=C(c1ccc(S(=O)(=O)c2ccc(Br)cc2)c([N+](=O)[O-])c1)N1CCN(c2ccc(F)cc2)CC1	0.0	11.2	0.7	-11.5
COc1ccc(-c2c[n+](CC(=O)c3ccc(Cl)cc3)c3n2CCCCC3)cc1	0.0	14.2	1.5	11.5
SMILES	FBW7 activator	TEAD-YAP inh	GPR151 activ	MITF primary
COc1cccc2c1CC(c1nc3ccc(-c4ccnc(N)n4)cc3[nH]1)CO2 (stereo not given)	0.0	50.0*	-0.6	7.9
O=C(NCc1ccco1)c1ccc2c(=O)n(C3CCCCC3)c(SCc3ccccc3F)nc2c1	0.1	2.8	0.4	-2.7
CCCCC(=O)NC(c1ccc(OC)c(OC)c1)c1cc([N+](=O)[O-])c2cccnc2c1O (stereo not given)	-0.2	-7.7	2.1	51.0*
OCCNc1nc(Nc2ccccc2)nc2c1ncn2-c1ccccc1	-0.1	49.7*	-0.8	7.0
COc1ccc(CN2CC(C(=O)NC3CCCCCC3)CC2=O)cc1 (stereo not given)	0.1	1.9	0.5	4.7
CCN1CCN(C(=O)CN(C2CCCCC2)S(=O)(=O)c2c(C)cc(C)cc2C)CC1	0.1	8.0	-0.2	2.2
Nc1ccc(C(=O)OCCCc2nc3cc4ccccc4cc3[nH]2)cc1	0.0	6.9	2.8	8.2
COc1ccc(C(CC(=O)O)NC(=O)COc2cc(C)ccc2C)cc1OC (stereo not given)	2.9*	5.1	-0.8	3.4
COc1ccc(/C=N/NC(=O)c2cccnc2)cc1CN1CCN(c2ccc(F)cc2)CC1	0.0	2.9	-0.1	8.1
NC(=O)c1ccccc1Nc1cc(NC(=O)Cc2ccc(CN3CCOCC3)cc2)ncc1C(F)(F)F	-0.1	98.6*	1.4	6.0
N=C1/C(=C\c2ccc(SCc3ccco3)o2)C(=O)N=C2SC(N3CCOCC3)=NN12	-0.4	-0.6	1.0	62.1*
N/C(=N\OC(=O)c1ccccc1I)c1ccccn1	0.0	-26.8	-5.4	-14.0
COc1ccccc1-n1c(SC)nc(O)cc1=O	3.9*	6.2	-0.5	1.8
Nc1cccc(-c2cccc(C(=O)NCCCN3CCCC3=O)c2)c1	-0.1	41.4*	0.2	0.1
CCOc1ccc(S(=O)(=O)Nc2ccc3nc(C)n(-c4ccc(F)cc4)c(=O)c3c2)c(OCC)c1	0.8	49.8*	-1.3	25.3
COc1cc(C2Nc3ccc(C(=O)c4ccccc4)cc3NC3=C2C(=O)CCC3)cc(OC)c1O (stereo not given)	-0.1	67.9*	-0.8	-10.7
COc1cccc(C(=O)N2CC[C@@H]3[C@H](CCCN3C(=O)C(OC)c3ccccc3)C2)c1 (stereo not given in full)	0.2	-4.9	-1.4	8.9
CCCC(=O)Nc1nnc(SCC(=O)Nc2nccs2)s1	0.1	3.6	0.7	13.7
Cc1ccoc1C(=O)N1CCCC(CCC(=O)N2CCN(c3ccccn3)CC2)C1 (stereo not given)	0.0	0.1	-0.1	5.0
CCN(CC)CCNc1ccc(CO)c2sc3ccccc3c(=O)c12	-0.3	34.0*	2.2	11.9
CC1(c2ccccc2Cl)NC(=O)N(Cc2ccccc2C#N)C1=O (stereo not given)	-0.3	10.5	2.8	-16.9
COC(=O)c1ccc(-c2nnc(Nc3ccc(Cl)cc3)c3ccccc23)cc1	0.0	2.6	1.2	6.1
CC(=O)NCCNCc1c(C(=O)N2CCc3ccccc3C2)nc2ccc(Cl)cn12	-0.2	-5.4	0.9	-3.8
CC(C)C(=O)N1CCN(c2ccc(NC(=O)c3ncn[nH]3)cc2)CC1	-0.6	-1.9	-4.4	3.5
COc1cc(/C=N/N=C2\NC(=O)C(CC(=O)O)S2)ccc1OCC(=O)O (stereo not given)	-0.2	1.1	0.4	9.5
COCCNS(=O)(=O)c1ccc(F)c(Cl)c1	0.3	2.9	-0.3	15.6
CC(C)C(=O)Nc1ccc(C(=O)NNC(=O)CCC(=O)O)cc1	0.2	1.7	1.5	3.0
CC(C)n1cc(CN2CCc3nc(N4CCCC4)[nH]c(=O)c3C2)c2ccccc21	0.1	-3.4	0.5	7.4
CCn1c(C)nc2cc(-c3nc4n(n3)Cc3ccccc3-4)ccc21	-0.2	102.7*	-12.4	-12.0
